Reference: PubChem BioAssay (EPA / NIEHS)
Active and inactive are the calls of the source. Rule for the calls: active = hit-call score of the fitted dose curve at least 0.9, where 1 is the maximum; inactive = score below 0.9.

How the values were obtained:
Details in all cases: mRNA level, 48 h; actives raise or lower the signal
CYP2E1 (gene 1571) = test: LTEA_HepaRG_CYP2E1: Life Technologies and Expression Analysis (LTEA) Assay for CYP2E1 using HepaRG (AID 2283485)
How it was run: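 HepaRG cells in serum-free induction medium exposed 48 h to test chemicals, 8 half-log concentrations up to 100 uM in 0.5% DMSO, duplicate. CYP2E1 mRNA by qRT-PCR, normalized to ACTB, GAPDH, POLR2A; bidirectional fit versus DMSO.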

CYP4A11 (gene 1579) = test: LTEA_HepaRG_CYP4A11: Life Technologies and Expression Analysis (LTEA) Assay for CYP4A11 using HepaRG (AID 2283486)
How it was run: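 Readout is CYP4A11 transcript level by qRT-PCR, normalized to three housekeeping genes and fitted bidirectionally against 0.5% DMSO. Human HepaRG cells were treated 48 h, in duplicate, with an 8-point half-log series topping at 100 uM.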

[1] = read-out: Cytochrome P450 3A4 (Homo sapiens) (UniProt P08684); test: LTEA_HepaRG_CYP3A4: Life Technologies and Expression Analysis (LTEA) Assay for CYP3A4 using HepaRG (AID 2283487)
How it was run: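 HepaRG, 48 h exposure, 8-pt CRC from 100 uM (half-log), 0.5% DMSO, duplicates; serum-free induction medium. Readout: CYP3A4 mRNA, qRT-PCR, ACTB/GAPDH/POLR2A normalization. Bidirectional fit vs DMSO.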

[2] = read-out: Pro-epidermal growth factor (Homo sapiens) (UniProt P01133); test: LTEA_HepaRG_EGF: Life Technologies and Expression Analysis (LTEA) Assay for Epidermal growth factor (EGF) using HepaRG (AID 2283489)
How it was run: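 EGF transcript measured by Fluidigm TaqMan qRT-PCR with three housekeeping genes for normalization, 48 h after dosing HepaRG cultures in duplicate (top 100 uM, half-log steps, 0.5% DMSO vehicle). Gain or loss relative to DMSO fitted.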

[3] = read-out: Early growth response protein 1 (EGR1) transcription factor, EGR1 (gene 1958); test: LTEA_HepaRG_EGR1: Life Technologies and Expression Analysis (LTEA) Assay for Early growth response protein 1 (EGR1) transcription factor using HepaRG (AID 2283490)
How it was run: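 Differentiated HepaRG cells in serum-free induction medium exposed 48 hours, duplicate, to 8 half-log concentrations up to 100 uM in 0.5% DMSO. EGR1 mRNA measured by TaqMan qRT-PCR, normalized to ACTB, GAPDH, POLR2A; bidirectional fit versus DMSO.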

[4] = read-out: Cytochrome P450 3A7 (Homo sapiens) (UniProt P24462); test: LTEA_HepaRG_CYP3A7: Life Technologies and Expression Analysis (LTEA) Assay for CYP3A7 using HepaRG (AID 2283492)
How it was run: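 CYP3A7 transcript measured by qRT-PCR (ACTB, GAPDH, POLR2A normalization) after 48 h chemical exposure of HepaRG cells in duplicate. Eight half-log concentrations, maximum 100 uM, 0.5% DMSO vehicle; bidirectional curve fitting against DMSO baseline.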

CYP3A5 (gene 1577) = test: LTEA_HepaRG_CYP3A5: Life Technologies and Expression Analysis (LTEA) Assay for CYP3A5 using HepaRG (AID 2283493)
How it was run: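 Differentiated HepaRG cells in serum-free induction medium were dosed 48 h with test chemicals (8-point half-log series, top 100 uM, 0.5% DMSO, duplicate). CYP3A5 mRNA measured by qRT-PCR, normalized to ACTB, GAPDH, POLR2A; bidirectional fit versus DMSO.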

[5] = read-out: Cytochrome P450 7A1 (Homo sapiens) (UniProt P22680); test: LTEA_HepaRG_CYP7A1: Life Technologies and Expression Analysis (LTEA) Assay for Cytochrome P450 7A1 (CYP7A1) using HepaRG (AID 2283496)
How it was run: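 Gene expression endpoint in human HepaRG liver cells treated for 48 h with test chemicals (up to 100 uM, 0.5% DMSO). Values come from bidirectional concentration-response fitting versus DMSO.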

[6] = read-out: Glutathione S-Transferase (GSTA2), GSTA2 (gene 2939); test: LTEA_HepaRG_GSTA2: Life Technologies and Expression Analysis (LTEA) Assay for Glutathione S-Transferase (GSTA2) using HepaRG (AID 2283497)
How it was run: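 Differentiated human HepaRG cells were exposed in duplicate for 48 h in serum-free induction medium, 8 points from 100 uM top in half-log steps, 0.5% DMSO. GSTA2 mRNA was measured by TaqMan qRT-PCR, normalized to ACTB, GAPDH and POLR2A; bidirectional fit versus DMSO.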

[7] = read-out: Glutamate-cysteine ligase catalytic (GCLC), GCLC (gene 2729); test: LTEA_HepaRG_GCLC: Life Technologies and Expression Analysis (LTEA) Assay for Glutamate-cysteine ligase catalytic (GCLC) using HepaRG (AID 2283498)
How it was run: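 Differentiated HepaRG cells exposed 48 h in serum-free induction medium, eight-point half-log series topping at 100 uM in 0.5% DMSO, duplicates. GCLC mRNA by qRT-PCR normalized to ACTB, GAPDH and POLR2A, fitted bidirectionally versus DMSO.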

[8] = read-out: growth arrest and DNA damage 45 (GADD45G), GADD45G (gene 10912); test: LTEA_HepaRG_GADD45G: Life Technologies and Expression Analysis (LTEA) Assay for growth arrest and DNA damage 45 (GADD45G) using HepaRG (AID 2283499)
How it was run: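 GADD45G transcript level by qRT-PCR (housekeeping-normalized: ACTB, GAPDH, POLR2A) after 48 h chemical treatment of a single HepaRG lot in serum-free induction medium; eight-point half-log series up to 100 uM in 0.5% DMSO, duplicates, up- or down-regulation scored.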

[9] = read-out: Glutamate-cysteine ligase regulatory (GCLM), GCLM (gene 2730); test: LTEA_HepaRG_GCLM: Life Technologies and Expression Analysis (LTEA) Assay for Glutamate-cysteine ligase regulatory (GCLM) using HepaRG (AID 2283500)
How it was run: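 Differentiated human HepaRG cells exposed 48 h in serum-free induction medium to 8-point half-log concentrations (top 100 uM, 0.5% DMSO), in duplicate. GCLM mRNA quantified by qRT-PCR, normalized to ACTB, GAPDH, POLR2A; bidirectional fitting versus DMSO.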

[10] = read-out: Glutathione S-transferase M3 (GSTM3), GSTM3 (gene 2947); test: LTEA_HepaRG_GSTM3: Life Technologies and Expression Analysis (LTEA) Assay for Glutathione S-transferase M3 (GSTM3) using HepaRG (AID 2283501)
How it was run: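 GSTM3 transcript levels came from Fluidigm TaqMan qRT-PCR normalized to three housekeeping genes, fitted in both directions against DMSO. HepaRG cultures received chemicals for 48 h in serum-free induction medium (0.5% DMSO), 8 half-log concentrations up to 100 uM, duplicate.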

[11] = read-out: Heat shock 70 kDa protein 1 (HSPA1A), gene 3303; test: LTEA_HepaRG_HSPA1A: Life Technologies and Expression Analysis (LTEA) Assay for Heat shock 70 kDa protein 1 (HSPA1A) using HepaRG (AID 2283502)
How it was run: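 Differentiated human HepaRG cells in serum-free induction medium were exposed in duplicate for 48 h to eight concentrations (top 100 uM, half-log steps, 0.5% DMSO). HSPA1A mRNA was quantified by qRT-PCR, normalized to ACTB, GAPDH and POLR2A, and fitted bidirectionally against DMSO.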

[12] = read-out: Hypoxia-inducible factor 1-alpha (Homo sapiens) (UniProt Q16665); test: LTEA_HepaRG_HIF1A: Life Technologies and Expression Analysis (LTEA) Assay for Hypoxia-inducible factor 1 (HIF1A) Trancription factor using HepaRG (AID 2283503)
How it was run: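 HepaRG, 48 h exposure, 8-pt half-log series from 100 uM, 0.5% DMSO vehicle, duplicates. Readout: HIF1A transcript by qRT-PCR (Fluidigm array), housekeeping-normalised. Bidirectional curve fit vs DMSO baseline.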

[13] = read-out: 3-Hydroxy-3-Methylglutaryl-CoA Synthase 2 (HMGCS2), HMGCS2 (gene 3158); test: LTEA_HepaRG_HMGCS2: Life Technologies and Expression Analysis (LTEA) Assay for 3-Hydroxy-3-Methylglutaryl-CoA Synthase 2 (HMGCS2) using HepaRG (AID 2283504)
How it was run: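 Readout is HMGCS2 transcript by qRT-PCR, housekeeping-normalised (ACTB/GAPDH/POLR2A) and fitted bidirectionally against 0.5% DMSO. Differentiated HepaRG cells received chemicals 48 h, duplicate wells, eight half-log concentrations topping at 100 uM.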

HGF (gene 3082) = test: LTEA_HepaRG_HGF: Life Technologies and Expression Analysis (LTEA) Assay for Hepatocyte Growth Facto (HGF) using HepaRG (AID 2283505)
How it was run: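 HGF transcript was quantified by TaqMan qRT-PCR against three housekeeping genes after 48 h treatment of HepaRG cells. Exposure ran in duplicate over eight half-log steps topping at 100 uM in 0.5% DMSO vehicle.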

[14] = read-out: Insulin Like Growth Factor 1 (IGF1), IGF1 (gene 3479); test: LTEA_HepaRG_IGF1: Life Technologies and Expression Analysis (LTEA) Assay for Insulin Like Growth Factor 1 (IGF1) using HepaRG (AID 2283506)
How it was run: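 Differentiated human HepaRG cells were dosed for 48 h in serum-free induction medium with 0.5% DMSO, eight half-log concentrations up to 100 uM, in duplicate. IGF1 mRNA was quantified by qRT-PCR normalized to ACTB, GAPDH, POLR2A; bidirectional fitting versus DMSO.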

[15] = read-out: Intercellular Adhesion Molecule 1 (ICAM1), ICAM1 (gene 3383); test: LTEA_HepaRG_ICAM1: Life Technologies and Expression Analysis (LTEA) Assay for Intercellular Adhesion Molecule 1 (ICAM1) using HepaRG (AID 2283507)
How it was run: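 ICAM1 transcript levels measured by qRT-PCR, normalized to three housekeeping genes (ACTB, GAPDH, POLR2A), after 48 h chemical exposure of HepaRG cells. Duplicate eight-point half-log series from 100 uM in 0.5% DMSO; gain or loss fitted against vehicle.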

[16] = read-out: Insulin-like growth factor-binding protein 1 (IGFBP1), IGFBP1 (gene 3484); test: LTEA_HepaRG_IGFBP1: Life Technologies and Expression Analysis (LTEA) Assay for Insulin-like growth factor-binding protein 1 (IGFBP1) using HepaRG (AID 2283508)
How it was run: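 Read-out is qRT-PCR transcript level normalized to three housekeeping genes, fitted in both directions against 0.5% DMSO. Differentiated HepaRG cells received eight half-log concentrations (top 100 uM) in duplicate for 48 h in serum-free induction medium.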

Measured: AC50

Cytochrome P450 3A4 (Homo sapiens), sequence (P08684 whole entry, looked up): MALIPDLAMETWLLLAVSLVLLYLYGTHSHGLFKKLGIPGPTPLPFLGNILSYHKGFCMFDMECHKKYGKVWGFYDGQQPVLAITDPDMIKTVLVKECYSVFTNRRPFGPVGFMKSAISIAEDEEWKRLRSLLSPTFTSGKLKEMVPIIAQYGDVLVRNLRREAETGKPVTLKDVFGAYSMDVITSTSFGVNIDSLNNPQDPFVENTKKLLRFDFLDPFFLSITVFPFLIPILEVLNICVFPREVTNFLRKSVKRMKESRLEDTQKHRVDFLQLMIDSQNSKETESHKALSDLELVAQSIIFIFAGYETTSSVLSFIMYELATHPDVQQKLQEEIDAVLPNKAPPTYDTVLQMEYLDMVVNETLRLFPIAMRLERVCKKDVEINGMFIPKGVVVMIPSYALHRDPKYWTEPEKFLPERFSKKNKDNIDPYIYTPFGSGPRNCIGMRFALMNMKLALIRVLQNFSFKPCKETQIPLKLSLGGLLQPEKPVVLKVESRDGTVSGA
Cytochrome P450 3A7 (Homo sapiens), sequence (P24462 whole entry, looked up): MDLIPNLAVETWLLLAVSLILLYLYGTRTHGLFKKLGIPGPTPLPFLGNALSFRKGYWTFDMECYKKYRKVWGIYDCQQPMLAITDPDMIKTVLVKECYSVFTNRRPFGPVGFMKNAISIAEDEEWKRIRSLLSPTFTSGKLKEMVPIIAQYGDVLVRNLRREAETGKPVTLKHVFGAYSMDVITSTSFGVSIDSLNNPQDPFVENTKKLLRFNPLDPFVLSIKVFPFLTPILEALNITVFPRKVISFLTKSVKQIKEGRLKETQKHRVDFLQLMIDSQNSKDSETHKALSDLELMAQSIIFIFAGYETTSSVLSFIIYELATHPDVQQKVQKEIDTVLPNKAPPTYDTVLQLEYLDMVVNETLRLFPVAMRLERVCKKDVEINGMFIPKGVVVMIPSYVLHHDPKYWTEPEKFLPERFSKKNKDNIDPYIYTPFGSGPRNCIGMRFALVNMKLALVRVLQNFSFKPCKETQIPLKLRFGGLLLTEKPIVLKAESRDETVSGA
Hypoxia-inducible factor 1-alpha (Homo sapiens), sequence (Q16665 whole entry, looked up): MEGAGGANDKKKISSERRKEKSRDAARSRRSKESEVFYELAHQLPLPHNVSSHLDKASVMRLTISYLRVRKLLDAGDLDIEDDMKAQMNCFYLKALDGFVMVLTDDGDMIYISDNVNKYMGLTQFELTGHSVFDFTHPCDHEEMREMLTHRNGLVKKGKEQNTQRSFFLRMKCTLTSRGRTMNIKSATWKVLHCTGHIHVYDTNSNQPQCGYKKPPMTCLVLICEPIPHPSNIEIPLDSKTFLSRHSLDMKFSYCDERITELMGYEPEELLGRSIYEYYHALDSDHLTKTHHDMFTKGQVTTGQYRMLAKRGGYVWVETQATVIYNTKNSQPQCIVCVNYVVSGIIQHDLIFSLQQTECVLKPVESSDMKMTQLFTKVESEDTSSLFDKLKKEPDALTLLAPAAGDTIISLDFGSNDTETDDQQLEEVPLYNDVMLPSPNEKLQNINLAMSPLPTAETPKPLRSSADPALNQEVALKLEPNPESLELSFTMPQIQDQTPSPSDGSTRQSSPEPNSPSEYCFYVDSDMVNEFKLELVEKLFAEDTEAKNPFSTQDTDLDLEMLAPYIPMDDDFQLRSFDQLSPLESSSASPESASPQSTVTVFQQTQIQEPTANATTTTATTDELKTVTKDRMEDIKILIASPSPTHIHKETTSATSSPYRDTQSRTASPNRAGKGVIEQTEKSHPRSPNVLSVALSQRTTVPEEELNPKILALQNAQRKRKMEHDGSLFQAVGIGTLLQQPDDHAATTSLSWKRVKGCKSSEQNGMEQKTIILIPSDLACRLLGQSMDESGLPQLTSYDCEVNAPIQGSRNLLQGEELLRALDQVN

CCOP(=S)(OCC)SCSP(=S)(OCC)OCC
inactive: CYP4A11 (gene 1579) | [2] | [3] | [6] | [9] | [10] | [11] | [12] | HGF (gene 3082) | [15] | [16]
active: CYP2E1 (gene 1571) 19.2 µM | [1] 12.5 µM | [4] 50 µM | CYP3A5 (gene 1577) 0.236 µM | [5] 9.92 µM | [7] 0.0663 µM | [8] 1.49 µM | [13] 9.92 µM | [14] 0.0903 µM

O=c1[nH]c(=O)[nH]c(=O)[nH]1
inactive: CYP2E1 (gene 1571) | CYP4A11 (gene 1579) | [1] | [2] | [3] | [4] | CYP3A5 (gene 1577) | [5] | [6] | [7] | [8] | [9] | [10] | [11] | [12] | [13] | HGF (gene 3082) | [14] | [15] | [16]

CC(C)(c1ccccc1)c1ccc(O)c(C(C)(C)c2ccccc2)c1
active: CYP2E1 (gene 1571) 62.4 µM | CYP4A11 (gene 1579) 73.4 µM | [1] 12.3 µM | [2] 29.4 µM | [3] 72.1 µM | [4] 80.8 µM | [5] 58.2 µM | [9] 50 µM | [11] 50 µM | [12] 90.2 µM | [13] 71.5 µM | [14] 50 µM | [15] 50 µM
inactive: CYP3A5 (gene 1577) | [6] | [7] | [8] | [10] | HGF (gene 3082) | [16]

ClCC(Cl)CCl
inactive: CYP2E1 (gene 1571) | CYP4A11 (gene 1579) | [1] | [2] | [3] | [4] | CYP3A5 (gene 1577) | [5] | [6] | [7] | [8] | [9] | [10] | [11] | [12] | [13] | HGF (gene 3082) | [14] | [15] | [16]

NC(=O)O
inactive: CYP2E1 (gene 1571) | CYP4A11 (gene 1579) | [1] | [2] | [3] | [4] | CYP3A5 (gene 1577) | [5] | [6] | [7] | [8] | [9] | [10] | [11] | [12] | [13] | HGF (gene 3082) | [14] | [15] | [16]
